In the supplement of paper PMC10412459:

Tested on: K562 SF3B1 K700E vs K562 SF3B1 WT
Assay: surviving fraction ratio K562 SF3B1 K700E / K562 SF3B1 WT (each relative to DMSO); higher = less selective killing of SF3B1 K700E cells
Conditions: 5 days
Outline: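 Each value is the mutant-to-wild-type ratio of surviving fractions, with both fractions normalised to DMSO and viability read by CellTiter-Glo. Isogenic K562 cells with an engineered mutant allele and their matched wild-type counterparts were seeded at 250 cells per well in 384-well plates. After 24 h, an in-house 80-compound library was added at 0.5, 1, 5, 10, 50, 100, 500 and 1,000 nM, followed by 5 d of continuous culture.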

SMILES	surviving fraction ratio K562 SF3B1 K700E / K562 SF3B1 WT (0.5nM)	surviving fraction ratio K562 SF3B1 K700E / K562 SF3B1 WT (1nM)	surviving fraction ratio K562 SF3B1 K700E / K562 SF3B1 WT (5nM)	surviving fraction ratio K562 SF3B1 K700E / K562 SF3B1 WT (10nM)	surviving fraction ratio K562 SF3B1 K700E / K562 SF3B1 WT (50nM)	surviving fraction ratio K562 SF3B1 K700E / K562 SF3B1 WT (100nM)	surviving fraction ratio K562 SF3B1 K700E / K562 SF3B1 WT (500nM)	surviving fraction ratio K562 SF3B1 K700E / K562 SF3B1 WT (1000nM)
COc1cc2nccc(Oc3ccc(NC(=O)NC4CC4)c(Cl)c3)c2cc1C(N)=O [Lenvatinib]	0.728	0.787	0.763	0.755	0.815	0.834	0.71	0.674
CN(Cc1cnc2nc(N)nc(N)c2n1)c1ccc(C(=O)N[C@@H](CCC(=O)O)C(=O)O)cc1 [methotrexate]	0.824	0.836	0.971	2.8	3.75	4.08	3.5	3.58
O=C(O)CC[C@H]1CC[C@@](c2cc(F)ccc2F)(S(=O)(=O)c2ccc(Cl)cc2)CC1	0.908	1.04	0.989	0.805	0.852	0.975	0.932	1.04
C[C@]1(O)C[C@@H](c2nc(-c3ccc4ccc(-c5ccccc5)nc4c3)c3c(N)nccn32)C1	0.876	0.823	0.862	0.829	0.861	0.795	0.804	0.873
CC[C@@H](C(=O)[C@@H](C)[C@@H](O)[C@H](C)[C@@H]1O[C@@H]([C@@H](CC)C(=O)O)CC[C@@H]1C)[C@H]1O[C@]2(C=C[C@@H](O)[C@]3(CC[C@@](C)([C@H]4CC[C@](O)(CC)[C@H](C)O4)O3)O2)[C@H](C)C[C@@H]1C [salinomycin]	0.921	0.999	0.871	1.27	0.88	0.831	0.898	1.16
CN1CC[C@H](c2c(O)cc(O)c3c(=O)cc(-c4ccccc4Cl)oc23)[C@H](O)C1 [Flavopiridol]	0.8	0.83	0.793	0.847	0.916	0.929	1.89	2.25
Cc1ccc(NC(=O)c2ccc(CN3CCN(C)CC3)cc2)cc1Nc1nccc(-c2cccnc2)n1 [imatinibmesylate]	0.696	0.74	0.733	0.692	0.55	0.617	1.5	1.1
O=C(c1cc(Cc2n[nH]c(=O)c3ccccc23)ccc1F)N1CCN(C(=O)C2CC2)CC1 [olaparib]	0.978	0.979	0.926	0.839	0.947	1.02	1.1	0.871
Cc1ccc(-c2cc(C(F)(F)F)nn2-c2ccc(S(N)(=O)=O)cc2)cc1 [celecoxib]	0.751	0.819	0.804	0.813	0.673	0.736	0.79	0.698
CC/C(=C(\c1ccc(O)cc1)c1ccc(OCCN(C)C)cc1)c1ccccc1 [4-OH-tamoxifen]	0.874	0.875	0.857	0.778	1	0.923	0.884	0.993
CC(=O)NCC(=O)N1[C@@H]2CC[C@H]1c1ccc(Nc3ncc(C(F)(F)F)c(NC4CCC4)n3)cc12	0.948	1.01	0.872	0.883	0.549	1.05	1.18	1.64
NC1(c2ccc(-c3nc4ccn5c(=O)[nH]nc5c4cc3-c3ccccc3)cc2)CCC1	0.882	0.849	0.841	0.686	0.61	0.706	0.654	0.626
C=CC(=O)Nc1cc2c(Nc3ccc(F)c(Cl)c3)ncnc2cc1OCCCN1CCOCC1 [canertinib]	0.814	0.878	0.921	0.888	0.721	0.79	0.72	0.639
